The record followed here is PubChem BioAssay (NCATS).

Assay [1] in a line: Quantitative High-Throughput drug screen in 47 multiple myeloma cell lines against the NCATS MIPE library collection: LP1_DSMZ cell viability assay (AID 1918982). Also: nearly all actives have a fitted effect of over 35% in size. Also: potency is read from the fitted curve at half-maximal effect. In a few lines: (§1)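 Viability after 48 h drug exposure was measured as ATP-dependent luminescence. Cells, 500 per well, sat at 37 °C under 5% CO2; DMSO wells set 100%, media-only wells 0%.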
Assay [2] is described as follows: Quantitative High-Throughput drug screen in 47 multiple myeloma cell lines against the NCATS MIPE library collection: L363_DSMZ cell viability assay (AID 1918984). Also: nearly all actives have a fitted effect of over 40% in size. Also: potency is read from the fitted curve at half-maximal effect. As to conditions: L363 myeloma viability, CellTiter-Glo ATP luminescence, 48 h; viability (% of control): at 45.8 µM (top of the series). In outline:
as §1
A general note: ATP-based viability assays read luminescence as a measure of living cells.

Assay [3] in a line: Quantitative High-Throughput drug screen in 47 multiple myeloma cell lines against the NCATS MIPE library collection: KMS34_JCRB cell viability assay (AID 1918985). Also: nearly all actives have a fitted effect of over 40% in size. Also: potency is read from the fitted curve at half-maximal effect. In outline:
as §1

A short description of assay [4]: Quantitative High-Throughput drug screen in 47 multiple myeloma cell lines against the NCATS MIPE library collection: OCIMY7_PLB cell viability assay (AID 1918987). Also: nearly all actives have a fitted effect of over 65% in size. Also: potency is read from the fitted curve at half-maximal effect. As to conditions: OCI-MY7 myeloma viability, CellTiter-Glo ATP, 48 h; viability (% of DMSO): at 45.8 µM (top of the series). In a few lines:
as §1

A short description of assay [5]: Quantitative High-Throughput drug screen in 47 multiple myeloma cell lines against the NCATS MIPE library collection: OCIMY5_PLB cell viability assay (AID 1918988). Also: nearly all actives have a fitted effect of over 65% in size. Also: potency is read from the fitted curve at half-maximal effect. In a few lines:
as §1

Assay [6] in a line: Quantitative High-Throughput drug screen in 47 multiple myeloma cell lines against the NCATS MIPE library collection: OPM1_PLB cell viability assay (AID 1918989). Also: nearly all actives have a fitted effect of over 40% in size. Also: potency is read from the fitted curve at half-maximal effect. In a few lines: as §1
Assay [7] can be described thus: Quantitative High-Throughput drug screen in 47 multiple myeloma cell lines against the NCATS MIPE library collection: XG6_PLB cell viability assay (AID 1919865). Also: nearly all actives have a fitted effect of over 40% in size. Also: potency is read from the fitted curve at half-maximal effect. In a few lines: as §1
The nature of assay [8]: Quantitative High-Throughput drug screen in 47 multiple myeloma cell lines against the NCATS MIPE library collection: XG1_PLB cell viability assay (AID 1919866). Also: nearly all actives have a fitted effect of over 35% in size. Also: potency is read from the fitted curve at half-maximal effect. In outline:
as §1

Assay [9] can be described thus: Quantitative High-Throughput drug screen in 47 multiple myeloma cell lines against the NCATS MIPE library collection: VP6_DJ cell viability assay (AID 1919867). Also: nearly all actives have a fitted effect of over 40% in size. Also: potency is read from the fitted curve at half-maximal effect. In a few lines:
as §1

The nature of assay [10]: Quantitative High-Throughput drug screen in 47 multiple myeloma cell lines against the NCATS MIPE library collection: UTMC2_PLB cell viability assay (AID 1919868). Also: nearly all actives have a fitted effect of over 55% in size. Also: potency is read from the fitted curve at half-maximal effect. As to conditions: CellTiter-Glo ATP luminescence, 48 h; viability (% of DMSO control): at 45.8 µM (top of the series). In a few lines:
as §1

Assay [11] is described as follows: Quantitative High-Throughput drug screen in 47 multiple myeloma cell lines against the NCATS MIPE library collection: PE2_PLB cell viability assay (AID 1919869). Also: nearly all actives have a fitted effect of over 35% in size. Also: potency is read from the fitted curve at half-maximal effect. In a few lines: as §1
The nature of assay [12]: Quantitative High-Throughput drug screen in 47 multiple myeloma cell lines against the NCATS MIPE library collection: PCM6_Riken cell viability assay (AID 1919870). Also: nearly all actives have a fitted effect of over 30% in size. Also: potency is read from the fitted curve at half-maximal effect. In a few lines: as §1
The nature of assay [13]: Quantitative High-Throughput drug screen in 47 multiple myeloma cell lines against the NCATS MIPE library collection: OPM2_DSMZ cell viability assay (AID 1919872). Also: nearly all actives have a fitted effect of over 30% in size. Also: potency is read from the fitted curve at half-maximal effect. In a few lines:
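CellTiter-Glo ATP luminescence gave viability after 48 h compound treatment at 37C of 500 multiple myeloma cells per well. Normalisation used DMSO-only wells as 100% and media-only wells as 0% viability; primary qHTS of approved and investigational drugs.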

Assay [14] can be described thus: Quantitative High-Throughput drug screen in 47 multiple myeloma cell lines against the NCATS MIPE library collection: KMS11_JCRBsus cell viability assay (AID 1919873). Also: nearly all actives have a fitted effect of over 50% in size. Also: potency is read from the fitted curve at half-maximal effect. In a few lines: as §1
The nature of assay [15]: Quantitative High-Throughput drug screen in 47 multiple myeloma cell lines against the NCATS MIPE library collection: KMS28BM_JCRB cell viability assay (AID 1919874). Also: nearly all actives have a fitted effect of over 35% in size. Also: potency is read from the fitted curve at half-maximal effect. In a few lines: as §1
Assay [16] can be described thus: Quantitative High-Throughput drug screen in 47 multiple myeloma cell lines against the NCATS MIPE library collection: KMS28PE_JCRB cell viability assay (AID 1918983). Also: nearly all actives have a fitted effect of over 35% in size. Also: potency is read from the fitted curve at half-maximal effect. In a few lines: as §1
Assay [17] is described as follows: Quantitative High-Throughput drug screen in 47 multiple myeloma cell lines against the NCATS MIPE library collection: SKMM1_PLB cell viability assay (AID 1919863). Also: nearly all actives have a fitted effect of over 35% in size. Also: potency is read from the fitted curve at half-maximal effect. As to conditions: SKMM1 myeloma viability, CellTiter-Glo ATP, 48 h; viability: stronger effect = lower value. In a few lines: as §1
The nature of assay [18]: Quantitative High-Throughput drug screen in 47 multiple myeloma cell lines against the NCATS MIPE library collection: U266_ATCC cell viability assay (AID 1919864). In outline: as §1
A short description of assay [19]: Quantitative High-Throughput drug screen in 47 multiple myeloma cell lines against the NCATS MIPE library collection: RPMI8226_ATCC cell viability assay (AID 1919871). Also: nearly all actives have a fitted effect of over 30% in size. Also: potency is read from the fitted curve at half-maximal effect. In a few lines:
as §1

Assay [20] deals with Cytochrome P450 3A4 (Homo sapiens) (UniProt P08684). Briefly: qHTS for inhibitors of CYP3A4 against the NCATS DSHEA and TCM libraries (AID 1919971).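 Also: % is scaled to controls: 0 for no effect and ±100 for the full control effect; inhibition lowers luminescence from luciferin made by CYP3A4.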 In outline:
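Luminescent P450-Glo readout. Enzyme plus pro-luciferin substrate in manufacturer buffer (typically 100 mM KPO4); 15 min RT preincubation; 1x NADPH regenerating system, 30-45 min RT in the dark; detection reagent 30 min.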

Results filed as inconclusive are left out. Values without a mark were called inactive. The source made the active and inactive calls. Calls follow the shape of the dose curve; as a rule, active = well fitted curve in the direction sought with a large enough effect; inconclusive = small, poorly fitted or top-dose-only effect, or another doubt; inactive = no such curve, though single readings can be large; an effect the other way counts as inactive or inconclusive.

Sequence of Cytochrome P450 3A4 (Homo sapiens) (P08684 whole entry, looked up): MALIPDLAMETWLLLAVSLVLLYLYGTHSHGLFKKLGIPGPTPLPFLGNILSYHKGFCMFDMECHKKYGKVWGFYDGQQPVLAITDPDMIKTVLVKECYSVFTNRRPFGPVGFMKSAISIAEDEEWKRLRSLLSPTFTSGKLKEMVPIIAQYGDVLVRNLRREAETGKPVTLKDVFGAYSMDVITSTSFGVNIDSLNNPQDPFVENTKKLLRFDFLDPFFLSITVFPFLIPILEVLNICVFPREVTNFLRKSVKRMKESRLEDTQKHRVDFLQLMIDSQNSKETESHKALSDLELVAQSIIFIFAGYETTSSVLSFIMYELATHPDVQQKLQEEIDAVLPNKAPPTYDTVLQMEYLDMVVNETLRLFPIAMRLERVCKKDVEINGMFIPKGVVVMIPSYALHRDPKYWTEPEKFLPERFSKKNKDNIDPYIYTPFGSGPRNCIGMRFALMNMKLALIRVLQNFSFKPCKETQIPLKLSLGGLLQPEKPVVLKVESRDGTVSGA

Consider `N#CC(c1ccnc(NCCc2cccnc2)n1)c1nc2ccccc2s1` (centres undefined), for which the Potency was 18.7 µM (active) in assay [1]; 4.69 µM (active) in assay [2]; 14.8 µM (active) in assay [3]; 2.96 µM (active) in assay [4]; 13.2 µM (active) in assay [5]; 14.8 µM (active) in assay [6]. Further, the Potency was 5.9 µM (active) in [7]; 10.5 µM (active) in [8]; 10.5 µM (active) in assay [9]; 16.6 µM (active) in assay [10]; 5.26 µM (active) in assay [11]; 5.9 µM (active) in assay [12]. Moreover, the Potency was 26.4 µM (active) in [13], 11.8 µM (active) in [14] and 26.4 µM (active) in assay [15].
In the case of `NC1(C(=O)N[C@@H](CCO)c2ccc(Cl)cc2)CCN(c2ncnc3[nH]ccc23)CC1`, the Potency was 0.372 µM (active) in assay [16]; 0.235 µM (active) in assay [2]; 8.33 µM (active) in [3]; 3.72 µM (active) in assay [4]; 5.26 µM (active) in [5]; 1.48 µM (active) in [6]. Besides, the Potency was 5.9 µM (active) in [17]; 13.2 µM (active) in assay [18]; 20.9 µM (active) in assay [7]; 4.18 µM (active) in assay [8]; 0.235 µM (active) in assay [9]; 0.235 µM (active) in [10]. The figures for the Potency in [11], in [12] and in [13] were 5.9 µM (active), 5.26 µM (active) and 13.2 µM (active), respectively.
Take `OC1CCC(Nc2ncc3nc(Nc4c(F)cc(F)cc4F)n([C@@H]4CCOC4)c3n2)CC1` (some centres undefined): the Potency entry in assay [16], in assay [10], in assay [19] and in assay [15] was “inactive” each time. The Potency in [2] was 5.26 µM (active); in [3] it was 23.5 µM (active); in assay [6], 20.9 µM (active); in assay [17], 18.7 µM (active); in assay [7], 9.35 µM (active); in assay [8], 13.2 µM (active). The Potency in [12] is 18.7 µM (active).
Consider `CC(C)(CO)[C@@H](O)C(=O)NCCC(=O)O`, for which the Potency result in assay [1], in assay [4], in assay [5], in assay [6], in [8] and in assay [11] was “inactive” throughout. For the same compound, the Potency result in assay [19], in assay [13], in assay [14] and in assay [15] was “inactive” throughout. Further, the viability in [17] was 102%. The results for the Potency in [7] and in assay [12] were 20.9 µM (active) and 16.6 µM (active), respectively. Further, in assay [20], the outcome was inactive.
For the compound `COc1cc(C=CC(=O)O)ccc1O`, the Potency result in assay [1], in assay [5], in [7], in [9], in [12] and in assay [19] was “inactive” in each case. For the same compound, the Potency result in [13], in [14] and in assay [15] was “inactive” each time. The viability in assay [17] is 124%.
Take `CNc1nc(-c2ccc3c(N)n[nH]c3c2)cc(N2C[C@@H](C(=O)NC3CCCCC3)CC[C@@H]2C)n1`: the Potency in [1] is 2.64 µM (active); in [3] it was 20.9 µM (active); in assay [4], 0.0662 µM (active); in [6] it was 23.5 µM (active); in assay [18], 16.6 µM (active); in assay [7] it was 20.9 µM (active). Moreover, the Potency in assay [9] was 5.9 µM (active); in assay [11], 6.62 µM (active); in [12], 18.7 µM (active); in assay [13] it was 23.5 µM (active); in [14], 5.26 µM (active); in [15] it was 23.5 µM (active).
In the case of `CCOC(=O)c1c(CSc2ccccc2)n(C)c2cc(Br)c(O)c(CN(C)C)c12`, the Potency in assay [16] is 18.7 µM (active); in [2], 20.9 µM (active); in assay [3], 11.8 µM (active); in assay [5], 16.6 µM (active); in assay [6], 5.26 µM (active); in assay [17], 6.62 µM (active). In addition, the Potency in assay [7] is 14.8 µM (active); in assay [12] it was 16.6 µM (active); in [19] it was 11.8 µM (active); in [14], 18.7 µM (active); in [15] it was 14.8 µM (active).
Regarding `Cc1ccc(NC(=O)c2ccc(CN3CCN(C)CC3)cc2)cc1Nc1nc(-c2cccnc2)cs1`, the Potency in assay [16] was 16.6 µM (active); in assay [2] it was 9.35 µM (active); in [4] it was 14.8 µM (active); in assay [5] it was 23.5 µM (active); in assay [6], 9.35 µM (active); in [17], 23.5 µM (active). For the same compound, the Potency in [18] was 23.5 µM (active); in assay [7], 7.43 µM (active); in [8] it was 13.2 µM (active); in assay [9], 8.33 µM (active); in [11], 11.8 µM (active); in [12], 4.18 µM (active). The Potency in assay [19] was 18.7 µM (active); in assay [14] it was 10.5 µM (active).
For the compound `NCC1CCC(C(=O)O)CC1` (centres undefined), the Potency result in [16], in assay [2], in [3], in [6], in [7] and in assay [11] was “inactive” in each case. For the same compound, the Potency entry in [12], in [19], in assay [13], in [14] and in assay [15] was “inactive” in each case. Also, in assay [18], the Potency was 5.9 µM (active).
On to `CN[C@@H]1CN(c2ccc3c(=O)c(C(=O)O)cn(-c4nccs4)c3n2)C[C@@H]1OC`, for which the Potency in assay [16] was 18.2 µM (active); in [3], 5.12 µM (active); in assay [4] it was 5.75 µM (active); in [5] it was 12.9 µM (active); in [6] it was 14.4 µM (active); in assay [17], 7.24 µM (active). Also, the Potency in assay [18] was 8.12 µM (active); in [7], 1.62 µM (active); in assay [10], 1.29 µM (active); in assay [11], 1.82 µM (active); in [12] it was 3.23 µM (active); in assay [19] it was 12.9 µM (active). For the same compound, the Potency entry in assay [2] is “inactive”.
As to `COc1ccc2cc1Oc1ccc(cc1)C[C@H]1c3cc(c(OC)cc3CCN1C)Oc1c(OC)c(OC)cc3c1[C@H](C2)N(C)CC3`, the Potency in assay [16] is 14.8 µM (active); in [2], 5.9 µM (active); in assay [3], 14.8 µM (active); in assay [4], 16.6 µM (active); in assay [5], 16.6 µM (active); in assay [6] it was 18.7 µM (active). For the same compound, the Potency in [18] was 18.7 µM (active); in assay [7], 14.8 µM (active); in assay [8] it was 10.5 µM (active); in assay [19] it was 6.62 µM (active); in assay [14] it was 14.8 µM (active). Moreover, the Potency result in [13] was “inactive”.

In general, viability refers to a read-out of living cells in per cent, often relative to untreated cells.
